Assay results taken from PubChem BioAssay (EPA / NIEHS).
Records with an inconclusive call do not appear. Calls of active or inactive are those of the source. How the source made its calls: active means hit-call score of the fitted dose curve at least 0.9, where 1 is the maximum; inconclusive means response in the unintended direction; inactive means score below 0.9.

Tests used:
[1] = TOX21_p53_BLA_p2_viability: Viability Assessment in the Tox21 HCT-116 p53 Agonism Beta-lactamase Assay, Phase 2 (AID 2283591);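 further: compound exposure lasted 16 h at 37 °C; actives lower the ATP signal meaning cytotoxicity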
Method in brief: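 Cytotoxicity readout: CellTiter-Glo ATP luminescence, 30 min at room temperature, after the beta-lactamase read. Cells were HCT116 exposed 16 h at 37C to compounds pin-transferred at 217-fold dilution from DMSO stocks.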

[2] = biological target: Cellular tumor antigen p53 (Homo sapiens) (UniProt P04637); experiment: TOX21_p53_BLA_p2_ratio: Tox21 HCT-116 p53 Agonism Beta-lactamase Assay, Ratio, Phase 2 (AID 2283592)
Chain of Cellular tumor antigen p53 (Homo sapiens) (P04637 whole entry, looked up): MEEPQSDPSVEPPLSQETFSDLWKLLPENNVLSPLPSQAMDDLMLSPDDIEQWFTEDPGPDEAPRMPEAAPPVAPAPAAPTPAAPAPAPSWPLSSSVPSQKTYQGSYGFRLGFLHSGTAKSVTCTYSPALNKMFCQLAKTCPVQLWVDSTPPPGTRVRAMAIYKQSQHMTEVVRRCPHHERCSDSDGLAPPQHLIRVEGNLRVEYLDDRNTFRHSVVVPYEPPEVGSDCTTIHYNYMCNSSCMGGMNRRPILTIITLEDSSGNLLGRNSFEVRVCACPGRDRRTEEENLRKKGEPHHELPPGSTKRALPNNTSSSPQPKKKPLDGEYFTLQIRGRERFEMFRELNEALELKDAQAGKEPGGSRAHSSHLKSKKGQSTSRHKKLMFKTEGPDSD
Method in brief: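 HCT-116 cells with p53-responsive beta-lactamase reporter, 4000 cells/well, preincubated 5 h, then compound in DMSO (217-fold dilution) for 16 h at 37C. CCF4-AM substrate 2 h at room temperature; 460/530 nm emission ratio fitted upward versus DMSO.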

[3] = TOX21_p53_BLA_p4_viability: Viability Assessment in the Tox21 HCT-116 p53 Agonism Beta-lactamase Assay, Phase 4 (AID 2283597);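 further: hits lower the luminescence signal meaning cytotoxicity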
Method in brief: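 HCT-116 p53-bla cells, 4000/well, dosed after 5 h attachment and incubated 16 h at 37 °C, 5% CO2. Viability from CellTiter-Glo ATP luminescence after 30 min at room temperature, taken after the beta-lactamase read; loss of signal indicates cytotoxicity.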

[4] = biological target: Cellular tumor antigen p53 (Homo sapiens) (UniProt P04637); experiment: TOX21_p53_BLA_p5_ratio: Tox21 HCT-116 p53 Agonism Beta-lactamase Assay, Ratio, Phase 5 (AID 2283599)
Method in brief: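 Beta-lactamase reporter ratio (blue 460 nm over green 530 nm, 405 nm excitation) after 2 h CCF4-AM loading, in HCT-116 cells exposed 16 h at 37 C to compounds pinned at 217-fold dilution. Increases relative to DMSO baseline scored.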

[5] = TOX21_p53_BLA_p5_viability: Viability Assessment in the Tox21 HCT-116 p53 Agonism Beta-lactamase Assay, Phase 5 (AID 2283600)
Method in brief: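 HCT-116 p53 beta-lactamase reporter cells, 4000/well, were exposed to compound (pin transfer, 217-fold dilution) for 16 hours at 37C. Cellular ATP was read by CellTiter-Glo luminescence after 30 min at room temperature.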

[6] = biological target: Cellular tumor antigen p53 (Homo sapiens) (UniProt P04637); experiment: TOX21_p53_BLA_p4_ratio: Tox21 HCT-116 p53 Agonism Beta-lactamase Assay, Ratio, Phase 4 (AID 2283601)
Method in brief: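 Signal is the blue/green (460nm/530nm) ratio of cleaved versus uncleaved CCF4-AM substrate, read after 2 h substrate loading. Cells were HCT116 carrying the p53-responsive beta-lactamase reporter, dosed 16 h at 37C, 5% CO2; CellTiter-Glo measured in parallel.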

[7] = TOX21_p53_BLA_p3_viability: Viability Assessment in the Tox21 HCT-116 p53 Agonism Beta-lactamase Assay, Phase 3 (AID 2283593);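 further: cells exposed to compound for 16 h before reading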
Method in brief: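 Cellular ATP was quantified by CellTiter-Glo luminescence, read after 30 min at room temperature. Beforehand, HCT116 cells (4000/well) received compound 5 h post-seeding, 217-fold diluted from DMSO, then incubated 16 h at 37C.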

[8] = biological target: Cellular tumor antigen p53 (Homo sapiens) (UniProt P04637); experiment: TOX21_p53_BLA_p3_ratio: Tox21 HCT-116 p53 Agonism Beta-lactamase Assay, Ratio, Phase 3 (AID 2283596)
Method in brief: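 HCT116 p53-bla cells (4000/well) given compound in DMSO (217-fold dilution) after 5 h, incubated 16 h at 37C. CCF4-AM substrate 2 h at room temperature; 460/530 nm emission ratio, gain fitted against DMSO.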

[9] = ATG_XTT_Cytotoxicity: Cytotoxicity Assessment in the Attagene TRANS-FACTORIAL HepG2 Assay (AID 2283584)
Method in brief: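 HepG2 cells transiently transfected with GAL4-UAS multiple reporter units, dosed 24 h; cytotoxicity read by XTT as loss of signal versus DMSO baseline.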

Measured: outcome

C=CCCC(=O)/C=C/C1C(C)=CCCC1(C)C (configuration not stated)
not listed: [7] | [8] | [9]
inactive: all other assays above

CCO/C=C1\N=C(c2ccccc2)OC1=O
not listed: [5] | [9]
inactive: all other assays above

CCc1ccc(O)cc1
not listed: [6] | [8] | [9]
inactive: all other assays above

CSCCC=O
not listed: [3] | [5] | [9]
inactive: all other assays above

CCc1cc(C(C)(C)C)c(O)c(C(C)(C)C)c1
not listed: [8] | [9]
inactive: all other assays above

CCCC(=O)c1ccccc1
not listed: [5] | [8] | [9]
inactive: all other assays above

COCCOCCOCCO
not listed: [3] | [9]
inactive: all other assays above

O=C(Nc1ccc2c(c1)Cc1ccccc1-2)C(F)(F)F
not listed: [7] | [9]
inactive: all other assays above

COC(C)(C)CCCC(C)CC=O (configuration not stated)
inactive: [1] | [2] | [8] | [4] | [6]

C/C=C(\C)C(=O)OCCc1ccccc1
inactive: [1] | [2] | [7] | [8] | [3]

CCCCCC(=O)CC
not listed: [3] | [9]
inactive: all other assays above

Cc1c(OCC(F)(F)F)ccnc1CS(=O)c1nc2ccccc2[nH]1 (configuration not stated)
not listed: [8] | [9]
inactive: all other assays above

CN1CCOCC1
inactive: [1] | [2] | [8] | [6]

COC(=O)c1cccnc1
not listed: [8] | [9]
inactive: all other assays above

CC1C2CC(CC2C2CCCC(O)C2)C1(C)C (configuration not stated)
not listed: [9]
inactive: all other assays above

CCCCC1(COC(=O)CCC(=O)O)C(=O)N(c2ccccc2)N(c2ccccc2)C1=O
not listed: [9]
inactive: all other assays above

CC(=O)C1(C)CC2=C(CCCC2(C)C)CC1C (configuration not stated)
not listed: [7] | [9]
inactive: all other assays above

OCCc1ccccc1
inactive: [1] | [2] | [7] | [6]

NCC1CCCC(CN)C1 (configuration not stated)
inactive: [1] | [2] | [8] | [5] | [6]

C1=CC2C3C=CC(C3)C2C1 (configuration not stated)
not listed: [5] | [7] | [9]
inactive: all other assays above

Nc1ccccc1[N+](=O)[O-]
not listed: [4] | [9]
inactive: all other assays above

CC(C)Nc1nc(N)nc(Cl)n1
inactive: [9] | [6]

O=C(O)CCCCCCCCCCCC(=O)O
not listed: [6] | [7] | [9]
inactive: all other assays above

CCOCCOCCOCC
inactive: [1] | [2] | [4]

c1ccc(Oc2ccccc2)cc1
inactive: [2] | [8] | [3] | [4] | [6]

CCCCCCCCSCCO
inactive: [1] | [4]

C[N+](C)(C)CCCCCC[N+](C)(C)C
inactive: [2] | [3] | [6]

Cc1cc(CCC(=O)OCCOCCOCCOC(=O)CCc2cc(C)c(O)c(C(C)(C)C)c2)cc(C(C)(C)C)c1O
inactive: [2] | [7] | [5] | [6]
